This passage reports startle results from the supplement of paper PMC9950053.

Structures can show the parent of a compound that is named as a salt.

The experiment relates to Danio rerio larvae (5 dpf). The experiment can be described thus: startle (activity period 16 minus period 15, 20-s interval sound) minus DMSO control (percentage points); higher = stronger startle response than DMSO larvae. The settings on record: 10 µM; exposure time: 3 h pre-incubation + 3 h imaging. As for the experimental part:
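Wild-type 5 dpf zebrafish larvae (n=48 per drug, 96-well plates, 28.5 °C) were exposed to Tocris FDA-approved library compounds at 10 µM (0.1% DMSO) for 3 h before and 3 h during imaging. Images were taken every 6 s during visual and acoustic stimuli, and larvae were tracked with Z-LaP Tracker. Each measure is the treated-group mean minus the DMSO control mean (n=844), in percentage points. This mapping covers compounds with 5-character plate codes.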
For `COc1ccc(C(CN(C)C)C2(O)CCCCC2)cc1` (stereo unspecified) [Venlafaxine hydrochloride], the startle was -6.7.
